The results in this text go back to PubChem BioAssay AID2546 (National Center for Advancing Translational Sciences (NCATS), 2010).

Out of some 310,000 compounds screened, about 11,000 (3.5%) were called active. A call without a number means that no potency is given here. About 8% were inconclusive and are not listed. The full list was thinned out, with actives kept by preference. A number with no mark means an inactive call. The call rests on the fitted dose curve; in most records, active means well fitted inhibition curve with a large enough effect; inconclusive means small, poorly fitted or top-dose-only effect, or effect the other way; inactive means flat fitted curve, though single readings scatter.
Potency means the concentration at half of the fitted maximal effect.

This experiment in a line: VP16 counterscreen qHTS for inhibitors of ROR gamma transcriptional activity.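 Further: Gal4-VP16 expression switched on by copper sulfate through the metallothionein promoter; nearly all actives have a fitted effect of over 50% in size.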 To be noted: Drosophila S2 Gal4-VP16 UAS-luciferase, luminescence, 20 h; series mostly up to 53.6 µM.
In the case of `O=C(NC1CCCCC1)c1ccc2c(=O)n(CC3CCCO3)c(=O)[nH]c2c1` (configuration not stated), the Potency result was “inactive”.
The same measure, in the same setting: under `Cc1cc(NC(=O)c2ccco2)c(=O)n(Cc2c(F)cccc2Cl)c1` stands “inactive”.
Same read-out and setting: under `CC(=O)N1c2ccc(S(=O)(=O)NCCC(=O)N(C)C3CCCCC3)cc2CC1C` (configuration not stated) stands “inactive”.
The same measure, in the same setting: under `COc1cc(OC)c2c(-c3cccc(-c4cccc(N)c4)c3)cc(=O)oc2c1` stands 10 µM (active); under `CCn1c(O)c(N=NC(=O)c2cccc(S(=O)(=O)N3CCCCC3)c2)c2ccccc21`, “inactive”.
As for `O=S(=O)(Nc1ccccn1)c1ccc(Oc2ccccc2)cc1`, the Potency result is “inactive”.
For the molecule `COC(=O)c1cc(NS(=O)(=O)c2ccc3c(c2)c(=O)n(C)c(=O)n3C)cc(C(=O)OC)c1`, the Potency entry is “inactive”.
The same measure, in the same setting: under `CCc1ccc(OCC(=O)NCC(c2ccc(Cl)cc2)N2CCCCC2)cc1` (configuration not stated) stands “inactive”; under `O=C(Nc1nnc(C2COc3ccccc3O2)o1)c1ccc(F)cc1` (configuration not stated), 0.562 µM (active); under `Cc1ccc(C(=O)NCCN2CCOCC2)cc1C`, “inactive”.
Same read-out and setting: the result for `COc1ccc(C(=O)NC(=S)N2CCNC(=O)C2CC(=O)OC(C)C)cc1` (configuration not stated) reads 10 µM (active); that for `Cc1ccccc1NC(=O)CSc1ccc2nnc(-c3ccccn3)n2n1`, “inactive”; that for `O=C(O)CN1c2cccc3cccc(c23)S1(=O)=O`, “inactive”.
The same measure, in the same setting: the result for `Cc1ccnc(-n2sc3ccccc3c2=O)n1` reads 11.2 µM (active); that for `O=C(NCCNc1ccc([N+](=O)[O-])cc1Cl)c1ccccc1F`, “inactive”; that for `Fc1cccc2ncnc(OCc3ccccc3)c12`, “inactive”.
Consider `COCCn1c(SCC(=O)N2CCCCCC2)nc2c(c1=O)SCC2`, for which the Potency result was “inactive”.
The same measure, in the same setting: the result for `COC(=O)c1ccc(N2CCOCC2)c(NC(=O)c2ccc3c(c2)OCCO3)c1` reads “inactive”; that for `COCCN(C(=O)CCC(=O)Nc1nccs1)C(C(=O)NC(C)(C)C)c1ccc(Cl)cc1` (configuration not stated), “inactive”; that for `CC(=O)Nc1cccc([N+](=O)[O-])c1`, “inactive”.
Take `Cc1ccc(-n2[nH]c(C)c(/C=N/N3C(=O)c4cccc5cccc(c45)C3=O)c2=O)cc1`: the Potency is 12.6 µM (active).
Still for that read-out and setting: the result for `CCOc1cccc(/C=N/N2C(=O)CSC2=S)c1O` reads 12.6 µM (active).
Same read-out and setting: under `O=S1(=O)N=C(N(CCO)/N=C/c2ccccc2F)c2ccccc21` stands “inactive”; under `COC(=O)c1cc(-c2cccs2)nc2ccccc12`, “inactive”; under `O=C(O)c1ccccc1-c1ccccc1C(=O)Nc1nccs1`, “inactive”.
As for `CC(=O)N(C)c1ccc(NC(=O)Nc2cccc3ccccc23)cc1`, the Potency result is “inactive”.
On to `CCCS(=O)(=O)N1CCN=C1SCc1cccc(F)c1`, for which the Potency entry was “inactive”.
On the same count and under the same terms, the result for `COc1ccc(CCc2nc(-c3cccs3)no2)cc1` reads “inactive”.
On the same count and under the same terms, under `CC1CCCN(CCCNC(=O)CN2C(=O)COc3ccc(S(=O)(=O)N4CCOCC4)cc32)C1` (configuration not stated) stands “inactive”; under `COc1cccc(-c2nc(CS(=O)CC(=O)NCc3ccc(F)cc3)c(C)o2)c1` (configuration not stated), “inactive”.
Still for that read-out and setting: the result for `Cc1cccc(NC(=O)C2CCCN(C(=O)Nc3ccc(F)cc3)C2)c1C` (configuration not stated) reads “inactive”; that for `Nc1nc(Nc2ccccc2F)nc(NC2CCCCC2)c1[N+](=O)[O-]`, “inactive”; that for `CCc1ccccc1NC1c2ccccc2C(=O)N1c1cccnc1` (configuration not stated), “inactive”.
Take `CCOc1ccc2nc(Nc3nc4ccc(NC(C)=O)cc4s3)sc2c1`: the Potency was 7.08 µM (active).
On the same count and under the same terms, the result for `COc1ccc(C2=Nn3c(nnc3-c3ccccc3O)SC2)cc1` reads “inactive”; that for `CCOc1c(OC)cccc1C(=O)NCC1(c2ccccc2)CCCC1`, “inactive”.
On the same count and under the same terms, the result for `CCN(CC(=O)Nc1ccc(Cl)c(S(=O)(=O)N(C)C)c1)Cc1nc2ccccc2c(=O)[nH]1` reads “inactive”.
The same measure, in the same setting: the result for `CC(C)CC(=O)NC(=S)NCc1ccccc1` reads 10 µM (active).
In the case of `CCn1c(CC(=O)Nc2ccccc2)nnc1SCC(=O)N1CCOCC1`, the Potency entry was “inactive”.
Regarding `COC(=O)c1ccccc1NC(=O)CSc1n[nH]c(-c2ccncc2)n1`, the Potency entry is “inactive”.
Same read-out and setting: under `CCOc1cc(C(=S)N2CCOCC2)ccc1OS(=O)(=O)c1ccc(Br)cc1` stands “inactive”; under `Cc1cc(N/N=C/c2ccccc2F)c2ccccc2n1`, “inactive”; under `O=C1c2cccc3cc(Br)cc(c23)C(=O)N1Nc1ccccc1`, “inactive”.
Still for that read-out and setting: under `COc1ccc(NC(=O)Cn2ncn3c(cc4ccccc43)c2=O)c(OC)c1OC` stands “inactive”; under `CCOc1ccc2c(c1)C(c1ccc(C)cc1)=NNC(c1ccc(C)cc1)=N2`, 15.8 µM (active); under `COc1cc2ccccc2cc1C(=O)Nc1ccc(NC(=O)c2cccs2)cc1`, “inactive”.
Same read-out and setting: the result for `COCn1c(C(O)c2ccccc2)cc2ccccc21` (configuration not stated) reads “inactive”; that for `C=CCOc1ccc(/C=C2/C(=O)ON=C2C)cc1OCC`, “inactive”; that for `CSc1sc(C(=O)NNC(=O)c2ccc(Cl)cc2)c2c1C=CCC2`, “inactive”.
Turning to `O=[N+]([O-])c1c(NCCO)cc(Sc2nc3ccccc3s2)c2nonc12`, the Potency was 5.01 µM (active).
For `Cc1cc(C)nc(N/N=C/c2c(CO)cnc(C)c2O)n1`, the Potency result was “inactive”.
For the molecule `COc1ccc(NC(=O)CSc2nc(SC)ns2)c(OC)c1`, the Potency entry is “inactive”.
Still for that read-out and setting: under `COc1cc(C(C(=O)NC2CCCC2)N(Cc2ccccc2)C(=O)c2snc(C(N)=O)c2N)ccc1O` (configuration not stated) stands “inactive”.
For the molecule `CCOC(=O)c1ccc(N2C(=O)CC(N(C)Cc3ccccc3)C2=O)cc1` (configuration not stated), the Potency entry was “inactive”.
With `CC(=O)/C(=N\Nc1ccc(Cl)cc1Cl)Sc1cccc2cccnc12`, the Potency was 5.01 µM (active).
Turning to `CSCc1nnc(NC(=O)c2ccc(S(=O)(=O)N3CCCCC3C)cc2)o1` (configuration not stated), the Potency is 1.41 µM (active).
Still for that read-out and setting: under `CC(CC(=O)N1CCN(c2ccccc2)CC1)c1ccccc1` (configuration not stated) stands “inactive”; under `CCOc1ccccc1/C=N/NC(=O)CNC(=O)COc1ccccc1`, “inactive”.
Same read-out and setting: under `Cn1cncc1COC(=O)c1ccc(Cl)cc1` stands “inactive”.
Still for that read-out and setting: under `COc1ccccc1/C=C/C(=O)NC(=S)N1CCOCC1` stands 8.91 µM (active); under `COc1cc2[nH]c(=S)n(Cc3ccc(C)o3)c(=O)c2cc1OC`, 10 µM (active).
Regarding `Cc1csc(=Nc2ccccc2)n1CCO`, the Potency result is “inactive”.
Same read-out and setting: the result for `Cc1nn2c(NCCN(C)C)c3c(nc2c1-c1ccccc1)CCC3` reads 0.794 µM (active).
Same read-out and setting: the result for `COc1ccccc1NC(=O)c1ccc(N2CC3CC(C2)c2cccc(=O)n2C3)c(NC(=O)c2cccnc2)c1` (configuration not stated) reads “inactive”; that for `Cn1c(NC(=O)c2ccccc2)nc2ccccc21`, 1.26 µM (active).
Still for that read-out and setting: the result for `COc1cccc(NC(=O)CN(C)C(=O)c2ccccc2CCc2ccccc2)c1` reads “inactive”; that for `O=[N+]([O-])c1ccc(O)c(/C=N/Nc2ccccc2[N+](=O)[O-])c1`, “inactive”; that for `COc1cccc(-c2noc(C3CCCN(C(=O)c4ccc(F)cc4)C3)n2)c1` (configuration not stated), “inactive”.
`C/C(=N\NC(=O)c1cccnc1)c1ccc(-c2ccccc2)cc1`: the Potency result is “inactive”.
Take `Cc1nnc(SCC(N)=O)n1CC1CCCO1` (configuration not stated): the Potency result was “inactive”.
The same measure, in the same setting: the result for `CCc1ccc(CNC(=O)C2CCCN(c3nc4ccccc4o3)C2)cc1` (configuration not stated) reads “inactive”; that for `CCCc1cc(-c2n[nH]c(=S)n2CC)c2ccccc2n1`, “inactive”.
Still for that read-out and setting: the result for `COc1ccc2oc(C(=O)NCc3ccco3)c(C)c2c1` reads “inactive”; that for `COc1ccc(CNC(=O)C2CCN(S(=O)(=O)c3ccc(SC)cc3)CC2)cc1`, “inactive”.
On the same count and under the same terms, under `CCOc1ccc(C(=O)NC(=S)Nc2ccc(N3CCOCC3)c(Cl)c2)cc1[N+](=O)[O-]` stands 3.98 µM (active).
Take `CCc1ccc(N(CC(=O)NCc2cccnc2)S(=O)(=O)c2ccccc2)cc1`: the Potency was 14.1 µM (active).
On the same count and under the same terms, the result for `O=C(O)c1ccccc1CSc1nc2ccccc2s1` reads “inactive”; that for `C=CC(=O)c1ccc2ccccc2c1`, 0.708 µM (active).
Same read-out and setting: the result for `COc1ccc(NC(=O)/C(Cl)=C(/Cl)S(=O)Cc2ccc(C)cc2)cn1` (configuration not stated) reads “inactive”; that for `CC(C)=CCCC(C)CN1CCC(n2nccc2NC(=O)c2ccccc2)CC1` (configuration not stated), “inactive”; that for `COc1ccc(/C=C2/C(=O)N(c3ccccc3)N=C2C)c(OC)c1`, “inactive”.
Still for that read-out and setting: under `COc1ccc(C2/C=C\CN(Cc3ccco3)C(C)C(=O)N2Cc2ccc(F)cc2)cc1` (configuration not stated) stands “inactive”; under `N=c1oc2ccccc2cc1C(=O)NCc1ccccc1`, “inactive”.
With `CC1CC(C)CN(c2ccc(S(=O)(=O)N3CCOCC3)cc2)C1` (configuration not stated), the Potency entry is “inactive”.
Still for that read-out and setting: under `CCn1c(-c2ccncc2)n[nH]c1=S` stands 11.2 µM (active).
Same read-out and setting: under `O=C(O)C[C@@H]1NC(=O)[C@H](Cc2ccccc2)NC1=O` stands “inactive”; under `CC(=O)c1c(-c2ccccc2)c2ccccc2[nH]c1=O`, “inactive”; under `COc1cccc2cc(C(=O)NCc3ccc(C)cc3)c(=N)oc12`, “inactive”.
Same read-out and setting: the result for `CCNc1ncc2ncc(=O)n(CCc3ccccc3)c2n1` reads “inactive”; that for `Cc1nnc(SCC(=O)N/N=C/c2cn(-c3ccccc3)nc2-c2ccc(F)cc2)n1-c1ccccc1`, “inactive”; that for `C/C(=N\NC(=O)NC1CCCCC1)c1ccc(OC(F)F)cc1OC(F)F`, “inactive”.
`CCCC[C@]12Cc3cc(OC)c(OC)cc3C(O1)C1=C(CC3(CCCCC3)OC1=O)O2`: the activity, negative = inhibition is 7.46% [at 10 µM].
Consider `COC(=O)c1cccc(N(CC(=O)NCC2CCCO2)C(=O)CCC(=O)Nc2cc(C)on2)c1` (configuration not stated), for which the Potency entry was “inactive”.
The same measure, in the same setting: the result for `Cc1ccnc(NS(=O)(=O)c2ccc(NC(=O)c3ccc(S(=O)(=O)N4CCOCC4)cc3)cc2)n1` reads “inactive”; that for `COC(=O)C1(O)CC(C(C)C)=NN1C(=O)c1ccc(Cl)cc1` (configuration not stated), “inactive”; that for `CCCCN(C)CCCNC(=O)c1cc(-c2cccs2)nc2ccccc12`, “inactive”.
For the molecule `Cn1c(=O)c(=O)n(C)c2cc(S(=O)(=O)CCC(=O)N3CCCCC3)ccc21`, the Potency entry is “inactive”.
Consider `O=C(Nc1ccc2cn[nH]c2c1)c1ccc(S(=O)(=O)N2CCOCC2)cc1`, for which the Potency entry is “inactive”.
On to `COc1ccc(Cl)cc1C(=O)NNC(=S)NC1CCCC1`, for which the Potency result is “inactive”.
The same measure, in the same setting: under `CCCOc1ccc(-c2c(C(=O)N/N=C/c3ccco3)nnn2-c2nonc2N)cc1` stands 15.8 µM (active).
Same read-out and setting: under `CCCNC(=O)COc1coc(CN2CCN(Cc3ccccc3)CC2)cc1=O` stands “inactive”; under `CCn1c(=O)cc(OCC(=O)NCCCN2CCN(c3cccc(Cl)c3)CC2)c2ccccc21`, “inactive”.
